An excerpt weighted towards active compounds, which were near 3% of everything screened.
MITF TRPM1 inh – reduces MITF-dependent TRPM1 promoter luciferase signal; SK-MEL-5 TRPM1 promoter luciferase, 24 h; inhibition, % at 12.5 µM; 0.83% of 330,000 active; AID 488899;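 active = mean inhibition across replicates of 60% or more, whatever share of single replicates reaches that level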
LGR2 antag – Drosophila LGR2 receptor signaling inhibition; HEK293 LGR2, CRE-luciferase, bursicon-stimulated, 4 h; inhibition, % at 9.99 µM; 0.35% of 380,000 active; AID 720647;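 active = drop in luminescence signal, shown as inhibition above about 50% in the replicate tests, limit read from the data, passing the limit was not always enough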;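 note: agonist challenge used bursicon conditioned medium at about half maximal strength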
MITF TRPM1 HTS – MITF TRPM1 promoter activation in melanoma cells | SK-MEL-5 TRPM1-promoter luciferase, 24 h; % of positive control, neutral wells = 0 | activation, % at 12.5 µM | 0.75% of 300,000 active | AID 588334;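 active = mean activation of at least 80% with every replicate also reaching 80%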
LMP1 NFkB inh – inhibitors of Epstein-Barr LMP1-induced NF-kappaB reporter; inhibition, % at 12.5 µM; LMP1-induced NF-kappaB luciferase reporter cells, luminescence; 0.69% of 350,000 active; AID 504558; in the data active = inhibition above about 41%
TROY NFkB inh – inhibitors of TROY-dependent NF-kB signaling. inhibition, % at 10 µM. 0.98% of 360,000 active. Q293 LMP1-TROYcd NF-kB luciferase reporter, 4 h;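 active = compounds whose plate-normalised and pattern-corrected inhibition of the luciferase reporter signal at the single screening dose is 50% or more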
TWEAK-Fn14 inh – inhibitors of TWEAK-Fn14 interaction signaling. AID 1159606. TWEAK-stimulated Fn14 reporter cells, luciferase luminescence, 8 h. inhibition, % at 10 µM. 2% of 360,000 active; in the data active = inhibition above about 50%
Hits are given with their value; - = inactive; ? = inconclusive; . = no result shown; ! = not confirmed by another sample.

SMILES | MITF TRPM1 inh | LGR2 antag | MITF TRPM1 HTS | LMP1 NFkB inh | TROY NFkB inh | TWEAK-Fn14 inh
O=C(Nc1ccccc1)N1C[C@@H]2[C@H](c3ccccc31)[C@H](CO)N2Cc1cocn1 | . | - | . | . | . | .
CC(=C\c1ccccc1)/C=C1/SC(=S)N(CCCC(=O)O)C1=O | - | - | . | - | 60 | -
CC(C)NC(=O)N(C)C[C@@H]1Oc2ncc(C#CC3CCCCC3)cc2C(=O)N([C@H](C)CO)C[C@H]1C | . | - | . | . | . | .
Oc1c(Cl)cc(Cl)cc1C=Nc1ccc2c(c1)OCCO2 | - | . | . | - | 63 | 75
CCOC(=O)N1CCN(S(=O)(=O)c2ccc(C(=O)NNc3nc4c(C)cccc4s3)cc2)CC1 | - | - | - | 92 | - | -
Nc1nc(Cl)nc2ccc(Br)cc12 | - | - | - | - | 71 | 75
O=C(c1ccc2nc(Cc3cccc(Cl)c3)oc2c1)N1CCOCC1 | - | - | 102 | - | - | -
Cc1nc2c(-c3ccccc3)cnn2c(N)c1-c1ccccc1 | - | 57 | - | - | 77 | 98
OC[C@H]1O[C@@H](n2cnc3c(NCc4ccco4)ncnc32)[C@H](O)[C@@H]1O | 66.2 | - | - | - | - | -
CC(C)NC(=O)NC(=O)COc1ccc(Br)cc1Br | - | 53 | - | - | - | -
COc1ccc(NC(=O)c2cc(-c3ccco3)on2)cc1 | - | - | 92 | - | - | -
CCCNC(=O)N(C)C[C@@H]1Oc2cc(-c3ccccc3F)ccc2S(=O)(=O)N([C@@H](C)CO)C[C@H]1C | . | - | . | . | . | .
CS(=O)(=O)Nc1ccc2c(c1)[C@H]1C[C@@H](CC(=O)NCc3ccncc3)O[C@@H](CO)[C@H]1O2 | . | - | . | . | . | .
CC1=C(C(=O)Nc2ccccc2)C(c2ccc(C)o2)n2ncnc2N1 (centres undefined) | - | . | - | - | . | 82.9
CC1CCc2nc(/C(C#N)=C/c3cccnc3)sc2C1 (centres undefined) | - | - | 85 | - | - | -
CCNC(=O)C[C@H]1CC[C@H]2[C@H](COc3ccc(NC(=O)c4ccccc4Cl)cc3C(=O)N2C)O1 | . | - | . | . | . | .
O=[N+]([O-])c1ccc(NN=C(c2ccccc2)c2ccccc2)nc1 | - | - | - | - | - | -
NCC[C@@H]1CC[C@H](NC(=O)Nc2ccc(F)cc2)[C@H](CO)O1 | . | - | . | . | . | .
COc1ccc(CNC(=O)C[C@H]2C=C[C@@H](NC(=O)Nc3ccc4c(c3)OCO4)[C@H](CO)O2)cc1 | . | - | . | . | . | .
Nc1nc(CSc2nc3ccccc3s2)nc(N2CCOCC2)n1 | - | - | - | - | - | -
O=C(/C=C/c1cn(-c2ccccc2)nc1-c1cccnc1)N1CCCC1 | - | - | - | ? | - | -
COc1cc(N/N=C/c2ccc(N(C)C)cc2)ncn1 | - | 74 | - | - | - | 60
CC(=O)N1N=C(c2ccc(C)cc2)OC1c1ccc(Br)cc1 (centres undefined) | - | - | 90 | - | - | -
Cc1cccc(CSc2cccc3cccnc23)c1 | - | . | . | - | - | 103
CN=c1scc(C)n1/N=C/c1ccc(O)cc1 | - | . | . | - | 59 | -
SMILES | MITF TRPM1 inh | LGR2 antag | MITF TRPM1 HTS | LMP1 NFkB inh | TROY NFkB inh | TWEAK-Fn14 inh
O=C(c1ccc(O)c(Br)c1)c1cc(Br)ccc1O | - | - | - | - | 50 | -
CCOC(=O)C/C(C)=N\Nc1nc(-c2ccccc2)cs1 | - | - | - | - | - | 51
CCN(CC)S(=O)(=O)c1ccc(N/N=C/c2cc(OC)ccc2O)nc1 | ? | - | - | 46 | - | -
O=C(NC1CCS(=O)(=O)C1)c1cccc(Br)c1 (centres undefined) | - | - | - | - | - | -
C[C@@H]1CN([C@@H](C)CO)C(=O)c2cc(NC(=O)C3CCCCC3)ccc2O[C@@H]1CN(C)S(=O)(=O)c1cn(C)cn1 | . | - | . | . | . | .
Cc1noc(C)c1NC(=O)Nc1cccc2c1O[C@@H](CN(C)C)[C@H](C)CN([C@@H](C)CO)C2=O | . | - | . | . | . | .
C#Cc1cccc(Nc2nc(NCCOC)nc3ccsc23)c1 | . | - | . | . | - | -
COc1ccc2c3c(n(C)c2c1)[C@@H](CO)N(C(=O)NC(C)C)CC31CCN(C(=O)NC(C)C)CC1 | . | - | . | . | . | .
C/C=C/c1cnc2c(c1)C(=O)N([C@@H](C)CO)C[C@@H](C)[C@H](CN(C)S(=O)(=O)c1ccccc1F)O2 | . | - | . | . | . | .
CC1Cc2ccccc2N1C(=O)/C=C/c1cccc(F)c1 (centres undefined) | - | - | 96 | - | - | -
O=C(c1ccco1)N1CCN(c2nc3ccsc3c(=O)s2)CC1 | - | - | - | - | - | -
O=C(c1ccccn1)N1CC(=O)N2[C@H](CO)[C@H](c3ccc(C#Cc4ccccc4)cc3)[C@@H]2C1 | . | - | . | . | . | .
CC(=O)Nc1cccc(NS(=O)(=O)Cc2ccc(Cl)cc2)c1 | - | . | - | - | - | -
CC(=O)Oc1cc2c3c(c1)/C(=C1/SC(=S)NC1=O)C(=O)N3C(C)(C)C=C2C | - | - | - | - | 50 | -
Cc1ccc(F)cc1CNC(=O)c1cc(COc2ccc3ncccc3c2)on1 | - | - | - | - | - | 75
CC(C)(C)NC(=O)CN(C(=O)C1CSC(=O)C1)c1ccc2c(c1)OCCO2 (centres undefined) | - | . | - | - | 54 | 61
COc1cc(/C=C/C(=O)c2ccc(C)cc2)ccc1OCC#N | - | - | - | - | - | 86.6
O=C(CN1C2CCCC1CC(NC(=O)c1ccccc1)C2)Nc1ccccc1C(F)(F)F (centres undefined) | - | - | - | - | 51 | -
O=[N+]([O-])c1ccc(NCc2ccc(Cl)cc2)nc1 | - | . | . | - | - | -
COc1ccc(-c2csc(-c3cccs3)n2)c(OC)c1 | - | - | - | - | - | -
CO[C@H]1CN(C)C(=O)c2ccc(NS(C)(=O)=O)cc2OC[C@@H](C)N(C(=O)C2CCC2)C[C@H]1C | . | - | . | . | . | .
Cc1cc(N2CCC(C(=O)NC3CC3)CC2)nc(-c2ccccc2)n1 | - | . | . | - | - | -
CC(C)C#Cc1ccc2c(c1)O[C@H](CN(C)C(=O)C1CCCCC1)[C@@H](C)CN([C@@H](C)CO)S2(=O)=O | . | - | . | . | . | .
COc1ccc2nc(Nc3sc4c(c3C(N)=O)CCCC4)sc2c1 | - | - | - | - | 58 | -
Cc1noc(C)c1NC(=O)N(C)C[C@H]1Oc2ccc(NC(=O)C3CCCCC3)cc2CC(=O)N([C@H](C)CO)C[C@@H]1C | . | - | . | . | . | .
Fc1ccc(N2CCN(c3ncnc4c3nnn4Cc3ccccc3Cl)CC2)cc1 | - | . | - | - | - | 65
CCC(C)NC(=O)c1cc(-c2ccc3c(c2)OCO3)on1 (centres undefined) | - | - | 88 | - | - | -
COc1cccc(CN2CC3(CN(C(C)=O)C3)c3c(n(C)c4cc(OC)ccc34)[C@H]2CO)c1 | . | - | . | . | . | .
CC(=O)N[C@H]1CC[C@H](CC(=O)NCc2ccc(Cl)cc2)O[C@@H]1CO | . | - | . | . | . | .
O=C(NCC[C@@H]1CC[C@H](NS(=O)(=O)c2ccc(Cl)cc2)[C@@H](CO)O1)Nc1ccc(F)cc1 | . | - | . | . | . | .
